# High-throughput results deposited in PubChem by National Center for Advancing Translational Sciences (NCATS).
# Tau fluor cs: counter-screen for tau fibril formation inhibitors | tau K18 P301L Alexa594 fluorescence, heparin fibrillization | 280,000 compounds, 0.93% hits | Potency, µM (titrated, usually from 57.7 µM) | AID 1463; note: nearly all actives have a fitted effect of over 55% in size
#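 Human tau K18 P301L (15 uM unlabeled, 0.24 uM Alexa 594-labeled) in 100 mM sodium acetate pH 7 with 20 uM heparin, 6 hr at 37 C. ThT 30 uM added, 1 hr ambient; Alexa 594 FP and total fluorescence read at 555/632 nm.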
# Tau fibril ThT: blocks human tau fibril formation measured by thioflavin T; P10636; recombinant tau K18 P301L (four-repeat tau fragment), heparin-induced fibrillization, ThT fluorescence; Potency, µM (series often up to 57.4 µM), hits mostly inhibitors; 270,000 compounds, 2.1% hits; note: nearly all actives have a fitted effect of over 55% in size
#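 Recombinant human tau K18 fragment […] carrying P301L, 15 uM unlabeled plus 0.24 uM Alexa 594-labeled, was fibrillized with 20 uM heparin in 100 mM sodium acetate pH 7 for 6 hr at 37 C; 30 uM ThT fluorescence read after 1 hr.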
# GoLoco inh red: RGS12 GoLoco-Gai1 interaction inhibition. Gai1:RGS12 GoLoco peptide FP, rhodamine, 10 min. Potency, µM (series often up to 61.6 µM), usual class: inhibitors. P63096. 230,000 compounds, 0.44% hits; active = well fitted inhibition curve with a large enough effect, not every such curve was filed as active; inactive = no such curve, though single readings can be large or run the other way; note: nearly all actives have a fitted effect of over 30% in size
# Target sequence (P63096 whole entry, looked up): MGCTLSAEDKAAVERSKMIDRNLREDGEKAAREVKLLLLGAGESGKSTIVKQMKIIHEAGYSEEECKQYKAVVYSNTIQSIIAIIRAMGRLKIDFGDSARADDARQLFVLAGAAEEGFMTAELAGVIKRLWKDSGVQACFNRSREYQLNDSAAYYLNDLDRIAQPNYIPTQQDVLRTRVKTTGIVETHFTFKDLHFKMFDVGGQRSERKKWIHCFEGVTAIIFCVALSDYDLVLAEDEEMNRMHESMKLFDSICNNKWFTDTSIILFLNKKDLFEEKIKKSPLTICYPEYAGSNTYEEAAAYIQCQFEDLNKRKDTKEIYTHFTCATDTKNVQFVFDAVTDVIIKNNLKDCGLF
# KDM4E inh: blocks human JMJD2E demethylase activity; Potency, µM (top dose mostly 57.1 µM), usual class: inhibitors; 230,000 compounds, 1.6% hits; JMJD2E catalytic domain, FDH-coupled NADH fluorescence (FDH is formaldehyde dehydrogenase); B2RXH2; active = well fitted inhibition curve with a large enough effect, not every such curve was filed as active; inconclusive = small, poorly fitted or top-dose-only effect, or another doubt; inactive = no such curve, though single readings can be large or run the other way; note: nearly all actives have a fitted effect of over 50% in size
# Target sequence (B2RXH2 1-337 limits assumed): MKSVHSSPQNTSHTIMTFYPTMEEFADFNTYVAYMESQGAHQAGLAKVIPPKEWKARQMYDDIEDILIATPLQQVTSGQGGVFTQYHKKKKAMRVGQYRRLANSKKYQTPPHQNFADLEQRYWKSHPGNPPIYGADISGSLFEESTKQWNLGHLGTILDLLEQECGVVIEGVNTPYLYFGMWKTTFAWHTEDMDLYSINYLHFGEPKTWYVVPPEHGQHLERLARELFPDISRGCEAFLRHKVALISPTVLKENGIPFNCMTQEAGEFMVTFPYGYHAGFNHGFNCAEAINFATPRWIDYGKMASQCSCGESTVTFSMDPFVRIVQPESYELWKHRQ
# Tau fibril FP: inhibitors of human tau fibril formation; AID 1468; P10636; Potency, µM (top dose mostly 57.7 µM), usual class: inhibitors; K18 P301L tau heparin fibrillization, Alexa594 FP, 6 h; 280,000 compounds, 0.39% hits; note: nearly all actives have a fitted effect of over 55% in size
#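 Human tau K18 […] P301L fragment, 15 uM unlabeled plus 0.24 uM Alexa 594-labeled tau (final), with compound and 20 uM heparin in 100 mM sodium acetate pH 7; 6 hr at 37 C, then Alexa 594 FP read.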
# Hits are given with their value; . = inactive; ? = inconclusive; / = no result shown; ! = repeats disagree; [ ] = remark or other dose. A selection: hits, their analogues and other compounds. The true share with any hit is near 3.4%. Unless noted, calls come from the whole dose curve; as a rule, active = well fitted curve in the direction sought with a large enough effect; inconclusive = small, poorly fitted or top-dose-only effect, or another doubt; inactive = no such curve, though single readings can be large; an effect the other way counts as inactive or inconclusive.
SMILES,Tau fluor cs,Tau fibril ThT,GoLoco inh red,KDM4E inh,Tau fibril FP
CC1Cc2cc(/C=C3/SC(=S)NC3=O)ccc2O1 (centres undefined),.,/,.,.,.
CN(C)c1ccc(CNc2ccc3c(c2)ncn3C)cc1,16µM[quencher],?,.,.,.
O=C(CC1SC2=NCCN2C1=O)Nc1ccc(Br)cc1 (centres undefined),.,.,.,.,.
CC1C2(C)OC(=N)C(C#N)(C(C)O2)C1(C#N)C#N (centres undefined),.,?,25µM,?,.
CC(C)c1ccc(NS(=O)(=O)c2ccc3[nH]cc(C(=O)NCC4CCCO4)c(=O)c3c2)cc1 (centres undefined),?,.,/,/,15.8µM
CCCN(CCC)CC(O)CN(c1ccccc1)S(=O)(=O)c1ccc(C)cc1 (centres undefined),.,.,.,.,.
CCN(CC)S(=O)(=O)c1cc(C(=O)Nc2cccnc2)ccc1Cl,.,.,.,.,.
O=C(Nc1ccc(F)cc1)C1=CC(=O)N2CCN=C2S1,.,17.8µM,.,.,?
COc1ccc(-c2c(C#N)c(SCC(=O)Nc3ccccc3C)nc(C)c2C(=O)Nc2ccccc2)cc1OC,.,.,/,/,?
CC1=C(C(=O)NCCc2ccc(Cl)cc2)C2(CCCCC2)OC1=O,.,.,/,/,.
COc1ccccc1CNC(=O)CCC1N=C2c3ccccc3N=C(SCc3ccc(C)cc3C)N2C1=O (centres undefined),.,?,/,/,.
CCOP(=O)(OCC)/C(C#N)=C/c1ccc([N+](=O)[O-])cc1,.,.,.,8.91µM,.
CCCCOc1ccc(CNC(=O)CCCN2C(=O)CSc3c2c(C)nn3-c2ccccc2)cc1,.,?,/,/,.
COc1ccc(-c2cn3cc([N+](=O)[O-])ccc3n2)cc1OC,.,4.5µM,.,.,.
CC(=O)Nc1ccc(C(=O)CSc2nnc3cc(C)c4ccccc4n23)cc1,.,.,/,/,.
CCC(=O)Nc1ccc(C)cc1-c1nc2ccccc2n(C(C)C(=O)Nc2ccccc2CC)c1=O (centres undefined),.,.,/,/,.
Cc1cc(C)c(Cn2c(C)c(CNCCCc3ccccc3)c(C(=O)O)c2C)c(C)c1,.,.,/,/,.
CCN1CCc2nc3sc(C(=O)c4ccccc4)c(N)c3cc2C1,16µM[quencher],8.9µM,/,/,.
Cc1ccc2cc3c(N)c4c(C)ccc(C)c4nc3nc2c1,.,?,17.8µM,.,.
CC(c1ccccc1)N1C(=O)/C(=C/c2ccncc2)SC1=S (centres undefined),?,?,.,.,?
Cn1c(/C=C(\C#N)C(N)=S)ccc1-c1ccc(Br)cc1,.,1µM,.,.,.
CCC(C)N1C(=O)/C(=C/c2c(NCCCOC(C)C)nc3c(C)cccn3c2=O)SC1=S (centres undefined),.,?,.,?,25µM
CCOC(=O)c1c(C)oc2c1C(=O)c1ccccc1C2=O,.,?,.,.,.
O=C1c2ccccc2C2=Nc3ccccc3SC(c3ccc(Cl)cc3)C12 (centres undefined),?,?,.,.,.
COc1ccc(OC)c(NC(=S)N(CCc2c(C)[nH]c3ccc(C)cc23)Cc2cccs2)c1,8.9µM[quencher],.,.,.,.
SMILES,Tau fluor cs,Tau fibril ThT,GoLoco inh red,KDM4E inh,Tau fibril FP
CC1Cn2c(C(=O)NCCc3ccc(Cl)cc3)cc3cccc(c32)S1 (centres undefined),?,.,/,/,?
Cc1cc(C)c2c(c1)/C(=N\N=c1\sc3ccccc3n1C)C(=O)N2,.,4.47µM,.,.,.
c1ccc(OCCSc2nc3ccccc3[nH]2)cc1,.,.,.,.,.
O=C(Cn1ccc2cc(S(=O)(=O)N3CCCCCC3)ccc21)NCc1cccc(Cl)c1,.,.,/,/,.
CCN(Cc1ccccc1)S(=O)(=O)c1ccc(C(=O)Nc2nnc(C3CC3)o2)cc1,.,.,.,14.1µM,.
COc1ccc(-c2cc(-c3ccccc3)nc(SCC(=O)Nc3nccs3)c2C#N)cc1,.,.,/,.,?
Cc1ccc(-c2[nH]c(-c3ccc(C(=O)O)cc3)nc2-c2ccccc2)cc1,.,.,.,?,.
COc1cc(/C=C2\S/C(=N/S(=O)(=O)Cc3ccccc3)NC2=O)c([N+](=O)[O-])cc1OC,.,?,.,.,.
COc1cc(SC#N)ccc1N=Cc1c(C)[nH]n(-c2cccc3ccccc23)c1=O,.,7.9µM,.,.,?
COc1ccc(C(=O)O)c(O)c1OC,.,.,.,.,?
O=C(Oc1ccc2ccccc2c1)c1cncc(Br)c1,.,.,.,.,.
O=C(NCc1ccccc1)c1sc(=S)n2c1[nH]c(=O)c1ccccc12,?,14µM,.,.,.
O=C1N/C(=N\S(=O)(=O)Cc2ccccc2)S/C1=C/c1cc([N+](=O)[O-])ccc1O,?,5.01µM,.,.,.
Fc1c(F)c(F)c(N/N=C/c2c[nH]c3ccccc23)c(F)c1F,7.1µM[quencher],13µM,.,.,?
CN1/C(=C/c2cc[n+](C)c3ccccc23)C=Cc2ccccc21,.,7.1µM,.,11µM,?
Cc1c(N2C(=O)/C(=C/c3ccccc3)SC2=S)c(=O)n(-c2ccccc2)n1C,.,?,.,.,.
O=C(/C=C/c1ccc2c(c1)OCO2)Nc1c(C(=O)O)[nH]c2ccccc12,.,13µM,.,.,.
CCN(CC)c1ccc(/C=N/NC(=O)Cc2cccs2)c(O)c1,12.6µM[quencher],?,.,.,.
Cc1nc(-c2cccc(NC(=O)Nc3ccc([N+](=O)[O-])cc3)c2)no1,8.9µM[quencher],?,/,/,13µM
Cc1ccccc1N1CC(=O)N(c2ccccc2C)CC1=O,.,.,.,.,.
Cc1cccc(-n2ncc(C(=O)N3CCN(Cc4ccccc4)CC3)c2C2CCN(C(=O)OC(C)(C)C)CC2)c1,.,.,/,/,.
Cc1cccc(N2CCN(C(=O)C3CCN(S(=O)(=O)c4c(C)noc4/C=C/c4ccccc4F)CC3)CC2C)c1 (centres undefined),.,.,/,/,.
COC(=O)c1cccc(NC(=O)NC(=O)c2ccccc2Cl)c1,.,.,.,.,.
Fc1ccc(CNc2nc(-c3ccc(Cl)cc3)cc(C(F)(F)F)n2)cc1,.,.,/,/,?
C[n+]1nc(Nc2cccc3ccccc23)sc1-c1ccc(C(=O)O)cc1,.,?,.,8.91µM,.
SMILES,Tau fluor cs,Tau fibril ThT,GoLoco inh red,KDM4E inh,Tau fibril FP
CCn1c(/C=C/N(C(C)=O)c2ccccc2)[n+](CC)c2ccc(Cl)cc21,.,.,1.78µM,.,.
Cc1sc2ncnc(NCc3cccs3)c2c1C,.,.,.,.,.
S=C(Nc1ccc2cn[nH]c2c1)Nc1ccccc1Cl,?,14µM,.,.,.
Cc1oc(/N=C/c2c(O)ccc3ccccc23)c(C#N)c1C,.,18µM,.,?,?
CC(=O)c1sc2nc(-c3ccco3)ccc2c1N,?,7.08µM,.,?,.
COc1ccccc1C1NC=C([N+](=O)[O-])C=C1[N+](=O)[O-] (centres undefined),?,11µM,.,.,?
C/C(=N/Nc1ccc(F)cc1)c1ccc(Cl)s1,14µM[quencher],?,.,.,.
Cc1ccccc1CS(=O)(=O)Cc1ccc(C(=O)NCCc2ccc(Cl)cc2)o1,.,.,/,/,.
